High-throughput results (PubChem)
The list is not random: actives were taken first. Their share in the collection is about 0.49%.
EPAC1 agonist = qHTS for Agonist of cAMP-regulated guanine nucleotide exchange factor 3 (EPAC1): primary screen; Rap guanine nucleotide exchange factor 3 (Homo sapiens), O95398; EPAC1 agonist qHTS, biochemical assay; response scale: 100% = response to 6.5 mM cAMP; Potency, µM (series often up to 154 µM), without a hit: at the top dose activation, usual class: activators; 0.073% of 360,000 active; note: nearly all actives have a fitted effect of over 60% in size
Target sequence (O95398 whole entry, looked up): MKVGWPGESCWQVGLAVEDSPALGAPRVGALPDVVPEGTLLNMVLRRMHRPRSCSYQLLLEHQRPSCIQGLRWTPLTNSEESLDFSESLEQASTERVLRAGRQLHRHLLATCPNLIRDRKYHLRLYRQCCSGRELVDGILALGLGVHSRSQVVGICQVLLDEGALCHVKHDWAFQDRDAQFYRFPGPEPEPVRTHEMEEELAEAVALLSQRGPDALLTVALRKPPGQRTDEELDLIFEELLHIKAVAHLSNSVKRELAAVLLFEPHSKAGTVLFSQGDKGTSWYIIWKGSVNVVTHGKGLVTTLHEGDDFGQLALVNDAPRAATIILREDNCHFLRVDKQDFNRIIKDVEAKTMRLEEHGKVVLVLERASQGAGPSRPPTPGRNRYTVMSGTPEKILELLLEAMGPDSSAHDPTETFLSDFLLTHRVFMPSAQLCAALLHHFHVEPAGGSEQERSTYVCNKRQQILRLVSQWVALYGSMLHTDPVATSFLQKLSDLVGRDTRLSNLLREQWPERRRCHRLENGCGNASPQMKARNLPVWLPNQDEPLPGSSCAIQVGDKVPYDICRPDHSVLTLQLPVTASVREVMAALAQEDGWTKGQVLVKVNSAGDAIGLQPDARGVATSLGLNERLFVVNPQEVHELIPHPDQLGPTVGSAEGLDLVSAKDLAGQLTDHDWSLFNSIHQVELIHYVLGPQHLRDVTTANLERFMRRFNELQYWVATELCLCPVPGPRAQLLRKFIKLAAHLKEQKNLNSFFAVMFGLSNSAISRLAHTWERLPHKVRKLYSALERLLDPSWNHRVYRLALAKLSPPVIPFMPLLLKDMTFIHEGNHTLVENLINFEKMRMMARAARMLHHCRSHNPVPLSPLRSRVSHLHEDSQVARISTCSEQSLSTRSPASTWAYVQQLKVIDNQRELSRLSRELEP
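Compounds were pinned as a concentration titration into mixtures of EPAC1 (100 nM), BODIPY-GDP-loaded Rap1B (250 nM) and GDP (50 uM). After 5 min at room temperature, fluorescence was followed for 30 min; activity was scaled to 6.5 mM cAMP.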
USP1 inh = Inhibitors of USP1/UAF1: Primary Screen; 0.23% of 390,000 active; recombinant USP1/UAF1, Ub-Rhodamine cleavage fluorescence; AID 743255, 2014; Potency, µM (titrated, usually from 57.1 µM), for inactives: at the highest dose activity change, negative = inhibition, actives largely listed as inhibitors; note: % is set by controls: 0 for no effect and ±100 for the full control effect; nearly all actives have a fitted effect of over 60% in size
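In this screen, compounds sit with the deubiquitinase complex (1nM) for 15 min at room temperature before Ub-Rho is added at 150nM final. Fluorescence rise is then followed for 6 reads every 60 seconds.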
EPAC2 antag = qHTS for Antagonist of cAMP-regulated guanine nucleotide exchange factor 2 (EPAC2): primary screen | Rap guanine nucleotide exchange factor 4 (Homo sapiens), Q8WZA2 | EPAC2 GEF exchange of Rap1B-BODIPY-GDP, fluorescence | Potency, µM (highest dose often 114 µM), inactives show at the highest dose activity, negative = inhibition, most hits filed as inhibitors | 0.18% of 360,000 active | AID 720708, 2013; note: % is set by controls: 0 for no effect and ±100 for the full control effect; nearly all actives have a fitted effect of over 45% in size
EPAC1 antag = qHTS for Antagonist of cAMP-regulated guanine nucleotide exchange factor 3 (EPAC1): primary screen; EPAC1 GEF assay, Rap1b-BODIPY-GDP exchange fluorescence; 0.14% of 360,000 active; Potency, µM (doses to about 115 µM), for inactives: at the top dose activity change, negative = inhibition, hits mostly inhibitors; Rap guanine nucleotide exchange factor 3 (Homo sapiens), O95398; AID 720709, 2013;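 note: plate controls were vehicle for no effect and positive control for full effect; nearly all actives have a fitted effect of over 50% in size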
EPAC2 agonist = qHTS for Agonist of cAMP-regulated guanine nucleotide exchange factor 4 (EPAC2): primary screen | Rap guanine nucleotide exchange factor 4 (Homo sapiens), Q8WZA2 | EPAC2 activation, biochemical qHTS; response scale: 100% = 6.5 mM cAMP response | Potency, µM (titrated, usually from 154 µM), for inactives: at the top dose activation, actives largely listed as activators | 0.079% of 360,000 active | AID 720711, 2013; note: nearly all actives have a fitted effect of over 50% in size
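Setup: EPAC2 100 nM, labeled Rap1B complex 250 nM, free GDP 50 uM. Compound titrations pinned in, brief spin, 5 min room temperature incubation. Kinetic fluorescence read over 30 min, normalized to 6.5 mM cAMP.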
* hit, by the source's call; i = inactive; ? = inconclusive; / = no result given. Calls come from the whole dose curve; as a rule, active = well fitted curve in the direction sought with a large enough effect; inconclusive = small, poorly fitted or top-dose-only effect, or another doubt; inactive = no such curve, though single readings can be large; an effect the other way counts as inactive or inconclusive. Potency is the fitted concentration of half-maximal effect.

SMILES	EPAC1 agonist	USP1 inh	EPAC2 antag	EPAC1 antag	EPAC2 agonist
Cc1ccc(N2C(=O)NC(=O)/C(=C\c3ccoc3)C2=O)cc1	28%	-31%	13%	-26%	12%
Oc1ccc(Cl)cc1Cc1cc(Cl)ccc1O	4%	-19%	79µM*	-13%	9%
COc1ccc(OC)c(N2C(=O)/C(=C/c3ccco3)C(=O)NC2=S)c1	4%	16µM*	?	8.9µM*	3%
NS(=O)(=O)c1cc(C2(O)NC(=O)c3ccccc32)ccc1Cl (stereo not drawn)	-18%	?	-5%	7%	6%
CC(C)c1ccc(NC(=O)Nc2nc(C(N)CCc3ccccc3)cs2)cc1 (stereo not drawn)	-8%	/	54%	0%	11%
CCOc1ccccc1-n1c(O)c(C=Nc2ccc(N(CC)CC)cc2)c(=O)[nH]c1=O	71µM*	?	32%	8%	100µM*
O=C1NCCOC(=O)[C@H](Cc2ccc(F)cc2)CC/C=C/C[C@@H]1CC(=O)N(CCO)Cc1ccccc1	-7%	-3%	0%	2%	8%
S=C(Nc1ccccc1)Nc1ccccn1	89µM*	-11%	-5%	15%	2%
CCN(CC)c1ccc(N=Cc2c(O)n(CCc3ccc(OC)c(OC)c3)c(=O)[nH]c2=O)cc1	16%	?	4%	-19%	100µM*
Cc1[nH]n(-c2ccccc2)c(=O)c1C(c1cccc([N+](=O)[O-])c1O)c1c(C)[nH]n(-c2ccccc2)c1=O	0%	-8%	-11%	56µM*	1%
O=P(Nc1cccc(F)c1)(Oc1ccccc1F)Oc1ccccc1F	14%	-7%	35µM*	?	23%
O=C1NC(=O)N(c2ccccc2)C(=O)/C1=C/c1ccc(Sc2ccccc2)o1	8%	-20%	3%	11%	2%
CC1Oc2cc3c(-c4c(O)cc(O)c5c(O)c6c(cc45)OC(C)C(C)C6=O)c(O)cc(O)c3c(O)c2C(=O)C1C (stereo not drawn)	-39%	13µM*	33%	?	-6%
CN1CCN(c2ccc(/C=C3\C(=O)NC(=S)N(c4cccc(Br)c4)C3=O)o2)CC1	25%	32µM*	3%	-16%	15%
CCN(CC)c1ccc(N=Cc2c(O)n(-c3cc(OC)ccc3OC)c(=O)[nH]c2=O)cc1	?	?	32%	-8%	79µM*
O=C1NC(=O)N(c2cccc(Cl)c2)C(=O)/C1=C\c1ccc(Sc2nc3ccccc3[nH]2)o1	-2%	-14%	-3%	45µM*	1%
Cc1ccc(C(O)P(=O)(OCCC(C)C)c2ccc(N(C)C)cc2)cc1 (stereo not drawn)	-20%	-12%	?	3%	-14%
O=C(OC1CCN(CCCl)CC1)C(c1ccccc1)c1ccccc1	6%	-24%	13µM*	2%	10%
Cc1ccccc1N1C(=O)NC(=O)/C(=C\c2ccc3c(c2)CCCN3Cc2ccccc2)C1=O	12%	?	-5%	35µM*	-3%
CCN1/C(=C\C=C\C2=[N+](CC)c3ccccc3C2(C)C)C(C)(C)c2ccccc21	79µM*	14µM*	73%	94%	50µM*
Cc1cc(C=C(C#N)C#N)ccc1N1CCCC1	?	?	7%	2%	100µM*
COc1ccc(CCn2c(O)c(C=Nc3ccc(F)cc3)c(=O)[nH]c2=O)cc1OC	2%	2%	-1%	-10%	0%
Cc1cccc(NP(=O)(Oc2ccccc2F)Oc2ccccc2F)c1	11%	-9%	?	-15%	6%
Cc1ccc(/C=C2\C(=O)NC(=S)N(c3cccc(F)c3)C2=O)o1	6%	?	26%	?	0%
COc1ccc(OC)c(N2C(=O)NC(=O)/C(=C/c3ccc([N+](=O)[O-])s3)C2=O)c1	-4%	16µM*	8%	?	0%
SMILES	EPAC1 agonist	USP1 inh	EPAC2 antag	EPAC1 antag	EPAC2 agonist
COc1ccc(-c2nc(CN3C(=O)CN=C(c4ccccc4)c4ccccc43)c(C)o2)cc1OC	/	-2%	/	/	/
C[C@H]1CN([C@@H](C)CO)C(=O)c2cccc(NC(=O)c3ccc(-c4nccs4)cc3)c2O[C@@H]1CN(C)C(=O)Nc1cccc2ccccc12	-2%	-24%	-13%	-13%	0%
COc1ccc(C/C(=N\OC(C)=O)c2ccc(OC)cc2)cc1	-1%	-22%	?	10%	10%
O=C1NCCOC(=O)[C@@H](Cc2ccc(F)cc2)CC/C=C/C[C@H]1CC(=O)N(CCO)Cc1ccccc1	-2%	-32%	-3%	-2%	0%
CC1CCC2(CC1)NC(=O)N(NC(=O)CCl)C2=O (stereo not drawn)	0%	?	10%	4%	7%
C[C@H]1COC(=O)[C@@H](Cc2ccc(F)cc2)CC/C=C/C[C@@H](CC(=O)N(CCO)Cc2ccccc2)C(=O)N1	7%	-1%	-4%	-6%	8%
O=C1NC(=S)NC(=O)C1=Cc1ccc2c(c1)CCN2CCCCl	15%	-5%	-11%	-26%	2%
COc1ccc(N2C(=O)NC(=O)/C(=C/c3ccc([N+](=O)[O-])s3)C2=O)cc1	-2%	22µM*	0%	?	4%
COC(=O)C1C2c3ccccc3C(c3ccccc32)C1(C)C(=O)OC (stereo not drawn)	2%	2%	32µM*	4%	7%
Cc1cccc(N2C(=O)/C(=C/c3ccc(CN(CCC#N)S(C)(=O)=O)o3)C(=O)NC2=S)c1	0%	25µM*	4%	?	4%
C[C@]12CC[C@@H]3c4ccc(O)cc4C(=O)C[C@H]3[C@@H]1CC[C@@H]2O	-4%	?	-13%	-3%	1%
C[N+]1(C)[C@@H]2CC[C@H]1CC(OC(=O)C(c1ccccc1)c1ccccc1)C2 (stereo partly drawn)	-6%	-11%	-5%	-22%	-4%
Cc1nc2c(=O)n(C)c(=O)nc-2n(C)n1	-1%	0.032µM*	?	100µM*	?
CCN(C[C@H]1N[C@@](CC)(C(=O)OC)[C@H]2C(=O)N(Cc3ccccc3)C(=O)[C@@H]12)S(=O)(=O)c1ccc(C)cc1	-12%	?	5%	-9%	5%
CCOc1cccc(N2C(=O)/C(=C/c3ccco3)C(=O)NC2=S)c1	0%	-13%	35%	?	2%
C=CC[C@@H](CC(=O)N(CCO)Cc1ccccc1)C(=O)NC[C@@H](OC(=O)[C@@H](CC=C)CC(=O)OC(C)(C)C)c1ccccc1	-33%	-16%	-23%	-23%	-5%
Cc1ccc(N2C(=O)NC(=O)/C(=C\c3cc(C)n(-c4sc5c(c4C#N)CCCC5)c3C)C2=O)cc1	8%	28µM*	?	18µM*	-12%
